# In PubChem BioAssay:
# Records with an inconclusive call do not appear. Calls of active or inactive are those of the source.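 The calls were made as follows, unless noted: active = GFP response, as percent of the DMSO control, above the screen-wide mean plus 3 SD, about 139; inconclusive = no response measured because the compound's own fluorescence interfered; inactive = the rest.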
# Experiments:
# [1] = rapamycin-like changes in RPL19A-GFP expression – cell-based, S. cerevisiae, multiplex flow cytometry, primary screen (AID 1862; in the data active = percent of DMSO control GFP below about 86%;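 also: lower values mimic rapamycin by blocking the RPL19A rise seen in DMSO cells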); details: S. cerevisiae RPL19A-GFP strain, flow cytometry fluorescence, 3 h; at 10 µM; stronger effect = lower value
# [2] = TOR pathway GLN3 branch reporter MEP2-GFP changes – S. cerevisiae, multiplex flow cytometry, primary screen (AID 1867);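 also: median GFP channel fluorescence of barcode-gated MEP2-GFP cells measured by flow cytometry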; details: S. cerevisiae MEP2-GFP strain, 3 h, at 10 µM, stronger effect = higher value, 100% means same as DMSO wells
# [3] = TOR pathway RTG branch CIT2 reporter changes – S. cerevisiae, GFP fusion, multiplex flow cytometry, primary screen (AID 1870;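 active = percent response above a set limit, the screen-wide mean plus 3 SD, cut at about 130% in these data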;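 also: barcoded CIT2-GFP strain pooled with four other GFP strains with rapamycin as positive control; median GFP fluorescence per well over plate mean of DMSO wells so 100% = DMSO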); details: S. cerevisiae CIT2-GFP expression, 3 h, at 10 µM, stronger effect = higher value
# [4] = TOR pathway LAP4-GFP level changes – S. cerevisiae, multiplex flow cytometry, primary screen (AID 1873;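 active = GFP signal, as percent of the solvent control, above the screen mean plus 3 SD, about 149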); details: S. cerevisiae LAP4-GFP expression, 3 h, at 10 µM, stronger effect = higher value
# [5] = yeast AGP1-GFP level changes, GLN3 branch – cell-based, multiplex flow cytometry, S. cerevisiae, primary screen (AID 1887;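 active = GFP signal above the screen-wide mean plus 3 SD, that is over about 124.5% of the solvent control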;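 also: AGP1-GFP fusion strain of S. cerevisiae within a five-strain barcoded multiplex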); details: 3 h, at 10 µM, stronger effect = higher value
# [6] = reduced mouse 2C T cell binding to pMHC/ICAM-1 vesicles – MLPCN validation set, flow cytometry, LFA-1/ICAM-1 modulator project, pilot screen (AID 2523;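 active = response below a set limit, under 55% cells CD8-positive and vesicle-bound, and CD8 cells' 90th-percentile brightness under 279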;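 as to vesicle binding response: mean PE anti-B7-1 fluorescence of CD8+ cells relative to row control; 100% = QL9-loaded vesicles with DMSO vehicle in the same plate row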); details: 2C mouse CD8+ T cells, at 7 µM, stronger effect = lower value; double positive events: measured here: CD8+/vesicle+ event percentage
# [7] = target: Integrin beta-1 (Homo sapiens) + Integrin alpha-4 (Homo sapiens) (UniProt P13612+P05556); assay: alpha4beta1 integrin LIBS antibody binding reduction – U937 cells, HUTS-21 mAb, flow cytometry, validation set, VLA-4 allosteric modulator project, pilot screen (AID 2674;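 active = inhibition above 50%, about 3 SD of the validation set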;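 also: antibody binding induced by the VLA-4 ligand LDV present at three times its Kd; 0% = LDV ligand with antibody and no compound and 100% = antibody without LDV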); details: HUTS-21 LIBS mAb binding, at 6.7 µM, stronger effect = higher value, binding induced by LDV ligand
# [8] = calorie-restriction mimetic ROS inhibitors, yeast – validation compound set, pilot screen (AID 2706;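 active = superoxide response below 65% of plate, a cut near 3 SD across the whole screen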;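 also: yeast exposed to compound for one week at 30 degrees C before staining; 100% = mean of all compound wells on the same plate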); details: S. cerevisiae aging, superoxide DHE fluorescence; at 10 µM, stronger effect = lower value
# [9] = target: Beta-adrenergic receptor kinase 1 (Homo sapiens) (UniProt P25098); assay: GRK2 binders displacing RNA aptamer, biochemical, validation, human GRK2, bead flow cytometry (AID 488806;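 active = aptamer binding inhibition above 30%, about 3 SD of noise from non-fluorescent compounds; inactive = inhibition at or below 30%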); details: bead-bound GRK2, FAM-aptamer displacement, at 10 µM, stronger effect = higher value
# [10] = target: AP-2 complex subunit beta (Homo sapiens) (UniProt P63010); assay: beta-arrestin/AP2 interaction blockers – biochemical, validation set, GST-AP2 beads, flow cytometry, pilot screen (AID 504541;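 active = inhibition above 54%, about 3 SD of non-fluorescent compounds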;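 also: AP2 carries R879A mutation and is captured from E. coli lysate; bead-bound FITC arrestin peptide fluorescence measuring arrestin peptide binding to AP2; 0% = DMSO wells and 100% = excess unlabeled arrestin peptide control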); details: FITC arrestin peptide, at 10 µM, stronger effect = higher value, AP2 beta2 appendage fragment, R879A mutant
# [11] = cytosolic pH regulators acting via V-ATPase – S. cerevisiae, pHLuorin, HTS validation (AID 504600; in the data active = response above about 15%;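 also: plate controls were DMSO for no effect and reference compound for full effect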); details: V-ATPase proton transport, at 10 µM, stronger effect = higher value
# [12] = tested on: anti-desmoglein-3 scFv antibody binding to human DSG3; assay: blockers of pathogenic pemphigus antibody–desmoglein-3 binding – biochemical, validation compound set, bead-based, flow cytometry, pilot screen (AID 588368;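 active = binding below the plate cutoff, the plate median minus 3 SD, with a reading above zero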;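 also: signal is the median channel fluorescence of bead-bound GFP antibody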); details: Protein G beads, DSG3-Fc, scFv-GFP binding, at 10 µM, stronger effect = lower value
# [13] = Nile Red efflux blockade in pump-expressing yeast – validation compound set, multiplex, phenotypic, pilot screen (AID 588506;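 active = efflux inhibition above 0.42, the validation set average plus 4 SD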;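 also: Nile Red retained in cells so higher fluorescence means more efflux inhibition; 0 = negative control wells and 1 = enniatin B 25 µM full block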); details: S. cerevisiae pump-expressing triplex, Nile Red efflux flow cytometry; at 10 µM; stronger effect = higher value; the pumps come from Candida albicans
# [14] = target: ATP-binding cassette sub-family B member 6 (Homo sapiens) (UniProt Q9NP58); assay: blockers of ABCB6-driven porphyrin uptake – K562-ABCB6 cells, flow cytometry, validation set, pilot screen (AID 588550;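 active = inhibition above the screen-wide mean plus 3 SD, about 51%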;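 also: 0% = DMSO wells and 100% = benzethonium chloride 70 µM positive control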); details: K562-ABCB6 porphyrin accumulation, 1 h, at 10 µM, stronger effect = higher value
# [15] = AML differentiation inducers, ER-HoxA9 marrow cells – cell-based, GFP/MAC1 double positive, flow cytometry, validation set, primary screen (AID 588685;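 active = differentiation response of at least 50%, scaled between solvent and reference control, from cells with both markers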;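 also: compound exposure lasts four days before antibody staining and flow analysis; 0% = DMSO wells and 100% = 5 µM fulvestrant positive control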); details: stronger effect = higher value, normalized: vehicle 0, fulvestrant 100
# Chain of ATP-binding cassette sub-family B member 6 (Homo sapiens) (Q9NP58 whole entry, looked up): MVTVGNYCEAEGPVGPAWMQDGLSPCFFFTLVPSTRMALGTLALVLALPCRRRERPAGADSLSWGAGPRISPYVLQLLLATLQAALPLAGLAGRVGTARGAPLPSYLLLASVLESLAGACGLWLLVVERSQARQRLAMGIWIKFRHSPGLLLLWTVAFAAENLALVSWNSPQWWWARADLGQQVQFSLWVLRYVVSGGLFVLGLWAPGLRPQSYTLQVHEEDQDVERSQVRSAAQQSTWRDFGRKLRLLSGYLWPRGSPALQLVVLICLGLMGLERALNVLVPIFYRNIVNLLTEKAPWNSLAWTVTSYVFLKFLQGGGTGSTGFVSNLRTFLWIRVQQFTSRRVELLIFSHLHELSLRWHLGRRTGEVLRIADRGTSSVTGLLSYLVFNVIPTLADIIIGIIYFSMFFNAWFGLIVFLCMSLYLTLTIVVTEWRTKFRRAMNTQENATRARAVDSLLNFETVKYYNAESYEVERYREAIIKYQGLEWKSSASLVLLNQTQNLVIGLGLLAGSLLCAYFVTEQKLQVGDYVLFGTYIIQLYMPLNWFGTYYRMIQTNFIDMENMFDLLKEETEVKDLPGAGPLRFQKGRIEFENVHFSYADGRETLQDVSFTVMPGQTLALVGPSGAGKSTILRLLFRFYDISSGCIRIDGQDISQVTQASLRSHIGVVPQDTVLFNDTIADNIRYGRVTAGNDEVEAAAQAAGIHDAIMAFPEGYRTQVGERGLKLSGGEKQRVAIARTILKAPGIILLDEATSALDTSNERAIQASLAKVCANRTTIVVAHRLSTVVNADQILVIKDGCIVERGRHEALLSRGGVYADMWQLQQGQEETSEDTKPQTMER
# Chain of Beta-adrenergic receptor kinase 1 (Homo sapiens) (P25098 whole entry, looked up): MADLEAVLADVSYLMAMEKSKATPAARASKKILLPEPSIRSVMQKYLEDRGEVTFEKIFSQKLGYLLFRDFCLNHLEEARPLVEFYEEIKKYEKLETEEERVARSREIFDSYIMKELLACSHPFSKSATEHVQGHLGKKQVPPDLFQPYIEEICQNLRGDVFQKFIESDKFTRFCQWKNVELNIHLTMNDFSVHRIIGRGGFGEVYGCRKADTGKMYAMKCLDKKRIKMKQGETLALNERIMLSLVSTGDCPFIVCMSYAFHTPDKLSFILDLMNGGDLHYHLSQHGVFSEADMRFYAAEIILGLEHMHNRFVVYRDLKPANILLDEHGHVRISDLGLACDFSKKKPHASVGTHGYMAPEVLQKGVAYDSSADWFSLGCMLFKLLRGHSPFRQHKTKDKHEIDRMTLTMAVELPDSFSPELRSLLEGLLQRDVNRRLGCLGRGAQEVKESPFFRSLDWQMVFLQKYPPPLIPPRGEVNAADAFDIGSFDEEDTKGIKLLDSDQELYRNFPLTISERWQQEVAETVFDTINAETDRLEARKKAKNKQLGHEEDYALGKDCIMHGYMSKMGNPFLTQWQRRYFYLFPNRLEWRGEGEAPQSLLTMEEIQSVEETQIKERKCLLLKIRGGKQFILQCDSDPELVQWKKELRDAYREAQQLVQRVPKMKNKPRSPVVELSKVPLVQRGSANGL
# Chain of Integrin beta-1 (Homo sapiens) + Integrin alpha-4 (Homo sapiens) (P05556 whole entry, looked up): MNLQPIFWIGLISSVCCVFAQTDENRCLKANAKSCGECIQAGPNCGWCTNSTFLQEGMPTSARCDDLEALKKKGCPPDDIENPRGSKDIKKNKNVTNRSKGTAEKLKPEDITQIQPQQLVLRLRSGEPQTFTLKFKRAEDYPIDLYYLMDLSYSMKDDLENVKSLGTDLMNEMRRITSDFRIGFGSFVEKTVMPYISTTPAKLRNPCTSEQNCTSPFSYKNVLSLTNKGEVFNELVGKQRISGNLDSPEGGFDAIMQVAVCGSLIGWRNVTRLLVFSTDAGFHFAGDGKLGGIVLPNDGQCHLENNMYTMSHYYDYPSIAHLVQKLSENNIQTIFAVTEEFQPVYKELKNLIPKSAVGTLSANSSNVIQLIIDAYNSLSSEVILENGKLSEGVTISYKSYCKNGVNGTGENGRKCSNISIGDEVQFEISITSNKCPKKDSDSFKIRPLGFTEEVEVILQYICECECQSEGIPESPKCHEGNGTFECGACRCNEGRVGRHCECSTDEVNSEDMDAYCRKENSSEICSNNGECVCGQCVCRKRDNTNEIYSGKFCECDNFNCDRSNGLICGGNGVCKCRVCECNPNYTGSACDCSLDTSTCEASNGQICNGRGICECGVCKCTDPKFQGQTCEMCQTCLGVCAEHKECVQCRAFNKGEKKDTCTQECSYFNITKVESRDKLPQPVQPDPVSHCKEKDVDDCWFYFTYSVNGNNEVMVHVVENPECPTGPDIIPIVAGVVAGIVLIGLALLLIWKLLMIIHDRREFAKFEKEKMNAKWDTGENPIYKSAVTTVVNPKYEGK
# Chain of Integrin beta-1 (Homo sapiens) + Integrin alpha-4 (Homo sapiens) (P13612 whole entry, looked up): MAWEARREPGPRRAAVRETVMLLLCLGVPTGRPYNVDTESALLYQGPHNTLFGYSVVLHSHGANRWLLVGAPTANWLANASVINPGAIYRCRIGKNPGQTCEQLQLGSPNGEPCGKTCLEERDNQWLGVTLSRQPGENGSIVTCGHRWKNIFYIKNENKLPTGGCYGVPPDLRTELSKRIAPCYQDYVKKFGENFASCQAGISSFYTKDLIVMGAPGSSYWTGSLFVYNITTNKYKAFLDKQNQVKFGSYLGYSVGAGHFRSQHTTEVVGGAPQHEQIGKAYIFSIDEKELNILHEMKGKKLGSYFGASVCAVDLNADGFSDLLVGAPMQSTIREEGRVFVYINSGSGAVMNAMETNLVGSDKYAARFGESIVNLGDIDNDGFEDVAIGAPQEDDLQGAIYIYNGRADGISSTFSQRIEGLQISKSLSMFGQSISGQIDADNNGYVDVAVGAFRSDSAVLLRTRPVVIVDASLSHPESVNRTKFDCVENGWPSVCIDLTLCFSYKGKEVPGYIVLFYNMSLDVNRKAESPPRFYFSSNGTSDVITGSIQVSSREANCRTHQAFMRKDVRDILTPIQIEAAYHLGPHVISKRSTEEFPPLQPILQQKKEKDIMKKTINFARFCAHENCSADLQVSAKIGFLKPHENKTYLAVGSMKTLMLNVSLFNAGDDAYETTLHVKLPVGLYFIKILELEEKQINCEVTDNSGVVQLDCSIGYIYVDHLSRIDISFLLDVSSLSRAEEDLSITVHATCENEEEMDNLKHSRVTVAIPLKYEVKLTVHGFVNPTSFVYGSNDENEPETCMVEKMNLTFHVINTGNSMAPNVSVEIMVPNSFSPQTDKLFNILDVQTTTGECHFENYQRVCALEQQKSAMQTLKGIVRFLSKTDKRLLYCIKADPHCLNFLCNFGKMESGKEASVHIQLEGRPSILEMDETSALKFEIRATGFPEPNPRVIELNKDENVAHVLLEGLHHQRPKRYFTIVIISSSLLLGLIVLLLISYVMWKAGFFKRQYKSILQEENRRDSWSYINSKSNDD
# Chain of AP-2 complex subunit beta (Homo sapiens) (P63010 whole entry, looked up, the tested form may be a part, one chain of several): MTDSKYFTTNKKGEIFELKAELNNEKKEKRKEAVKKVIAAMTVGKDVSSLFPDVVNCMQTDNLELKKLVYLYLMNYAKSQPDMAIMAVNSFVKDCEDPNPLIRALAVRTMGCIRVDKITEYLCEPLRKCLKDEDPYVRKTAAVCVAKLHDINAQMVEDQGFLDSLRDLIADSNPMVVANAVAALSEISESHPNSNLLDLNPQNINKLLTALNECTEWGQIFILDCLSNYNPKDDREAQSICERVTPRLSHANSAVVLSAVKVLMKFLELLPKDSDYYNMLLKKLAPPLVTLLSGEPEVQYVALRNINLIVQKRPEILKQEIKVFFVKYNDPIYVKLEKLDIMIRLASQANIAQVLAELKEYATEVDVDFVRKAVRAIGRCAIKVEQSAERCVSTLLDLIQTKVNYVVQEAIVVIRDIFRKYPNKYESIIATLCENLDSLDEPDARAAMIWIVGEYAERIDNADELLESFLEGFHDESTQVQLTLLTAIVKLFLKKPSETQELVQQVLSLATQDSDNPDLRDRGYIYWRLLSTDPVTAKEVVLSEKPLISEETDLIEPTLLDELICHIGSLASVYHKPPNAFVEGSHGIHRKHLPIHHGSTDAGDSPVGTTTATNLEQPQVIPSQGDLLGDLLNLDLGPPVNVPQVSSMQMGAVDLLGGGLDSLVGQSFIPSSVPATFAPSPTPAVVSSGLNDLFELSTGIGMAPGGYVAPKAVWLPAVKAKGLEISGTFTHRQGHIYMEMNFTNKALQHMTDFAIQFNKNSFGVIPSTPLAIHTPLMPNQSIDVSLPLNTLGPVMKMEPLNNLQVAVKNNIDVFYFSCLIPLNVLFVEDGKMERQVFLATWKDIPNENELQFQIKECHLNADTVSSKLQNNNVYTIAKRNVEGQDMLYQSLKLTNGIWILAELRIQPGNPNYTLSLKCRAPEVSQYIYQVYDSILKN
Structure (SMILES),percent of DMSO control GFP [1],GFP response vs DMSO [2],percent response of DMSO control [3],GFP response vs DMSO [4],"GFP response, % of DMSO [5]",double positive events [6] [%],vesicle binding response [6],inhibition [7],superoxide response (% of plate) [8],aptamer binding inhibition [9],inhibition [10],response [11],binding (% of control) [12],efflux inhibition (fraction of control) [13],inhibition [14],differentiation response [15]
O=S(=O)(NCCCCCNS(=O)(=O)c1ccccc1)c1ccccc1,104% (inactive),105% (inactive),95.9% (inactive),92.3% (inactive),92.8% (inactive),57.2,127% (inactive),-13.3% (inactive),104% (inactive),-3% (inactive),3.03% (inactive),1.49% (inactive),103% (inactive),0.56 (active),10% (inactive),-11.5% (inactive)
COC(=O)c1cc(=O)c2ccc(OC)cc2o1,99.1% (inactive),97.9% (inactive),111% (inactive),100% (inactive),90.9% (inactive),52.9,152% (inactive),17.5% (inactive),94.7% (inactive),1% (inactive),-3.93% (inactive),37.7% (active),101% (inactive),0.03 (inactive),6% (inactive),-11.5% (inactive)
CC(C)CCOCC(=O)Nc1cccc(C(=O)O)c1,99.5% (inactive),107% (inactive),98.8% (inactive),95.4% (inactive),99.7% (inactive),59.8,174% (inactive),10.9% (inactive),110% (inactive),1% (inactive),41.3% (inactive),-5.9% (inactive),103% (inactive),-0.12 (inactive),3% (inactive),11.1% (inactive)
CCn1cc(C(=O)O)c(=O)c2cnc(N3CCNCC3)nc21,99.1% (inactive),99.9% (inactive),104% (inactive),91.3% (inactive),99.7% (inactive),61,164% (inactive),7.22% (inactive),85.2% (inactive),0% (inactive),32.7% (inactive),-7.56% (inactive),99% (inactive),-0.31 (inactive),6% (inactive),-19.6% (inactive)
CCOc1cc2oc(=O)c3c(c2cc1Cl)CCC3,104% (inactive),99.9% (inactive),102% (inactive),111% (inactive),107% (inactive),51.1,165% (inactive),-6.77% (inactive),109% (inactive),1% (inactive),-15.2% (inactive),-4.08% (inactive),103% (inactive),-0.05 (inactive),6% (inactive),-11.5% (inactive)
N#Cc1c2c(c(-c3ccccc3)[nH]c1=O)CCCC2,102% (inactive),98.9% (inactive),103% (inactive),85.3% (inactive),100% (inactive),56.8,158% (inactive),-7.7% (inactive),94% (inactive),3% (inactive),-4.92% (inactive),-1.34% (inactive),98.8% (inactive),-0.05 (inactive),5% (inactive),-22.8% (inactive)
c1cc2c(cc1C1CCCCC1)c1c3n2CCN=C3CCC1,98.1% (inactive),107% (inactive),99.8% (inactive),99.4% (inactive),93.1% (inactive),57.1,224% (inactive),-9.57% (inactive),98.8% (inactive),-9% (inactive),-7.03% (inactive),-0.63% (inactive),114% (inactive),0.03 (inactive),-1% (inactive),-9.89% (inactive)
O=C(c1ccc(O)cc1)c1ccc(O)cc1O,101% (inactive),108% (inactive),104% (inactive),101% (inactive),99.1% (inactive),59.2,122% (inactive),4.42% (inactive),95.7% (inactive),3% (inactive),45.5% (inactive),-7.71% (inactive),96.9% (inactive),0.06 (inactive),6% (inactive),49.9% (active)
Cc1ccc2c(c1)c1c3n2CCCNC3CCC1 (centres undefined),103% (inactive),106% (inactive),107% (inactive),95.4% (inactive),94% (inactive),63.9,229% (inactive),10% (inactive),85.7% (inactive),-4% (inactive),-3% (inactive),3.62% (inactive),111% (inactive),-0.05 (inactive),9% (inactive),-3.43% (inactive)
